From PubChem BioAssay
Calls of active or inactive are those of the source.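 The calls were made as follows, unless noted: active = inhibition above 20% together with a positive visual image hit; inconclusive = visual image hit but inhibition not above 20%; inactive = no visual image hit.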

Columns and labels:
[1] = inhibitors of TNFa-induced NFkB p65 translocation, primary screen, imaging, HUVEC, MLSMR starter and 10KST1 sets (AID 438); details: HUVEC TNFa-induced p65 nuclear translocation; cell count: measured here: nuclei count (cytotoxicity indicator), at 2.08 µM unless noted; inhibition: at 2 µM, stronger effect = higher value unless noted;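 also: compound added about 3h40 before a 20 min TNFalpha stimulation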;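 as to inhibition: signal is the nuclear over cytoplasmic p65 intensity ratio per well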
[2] = inhibitors of E-selectin induction by TNFa, primary screen, imaging, HUVEC, immunofluorescence, MLSMR starter and 10KST1 sets (AID 487;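 active = visually confirmed hit in the image check and inhibition above 20%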;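 as to inhibition: signal is fraction of cell area covered by stained E-selectin grains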;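 as to nuclei count: 100% = median nuclei count of all wells on the same plate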); details: HUVEC TNFalpha-induced E-selectin immunofluorescence imaging, at 2 µM; inhibition: stronger effect = higher value; nuclei count: measured here: cell number, toxicity
[3] = DUSP6 inhibitors restoring Erk phosphorylation by chemical complementation, primary imaging in DUSP6-transfected HeLa (AID 609;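 active = compounds giving at least 50% inhibition in the cell-based MKP-3 phosphatase rescue imaging test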;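 as to inhibition: phospho-Erk level distribution per well compared with pooled transfected vehicle control wells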); details: HeLa MKP-3 transfected, phospho-Erk imaging KS statistic, at 10 µM
[4] = target: Dual specificity protein phosphatase 6 (Homo sapiens) (UniProt Q16828); assay: as above; details: HeLa MKP-3 transfected, phospho-Erk imaging KS statistic, at 10 µM, stronger effect = higher value
Dual specificity protein phosphatase 6 (Homo sapiens), sequence (Q16828 whole entry, looked up): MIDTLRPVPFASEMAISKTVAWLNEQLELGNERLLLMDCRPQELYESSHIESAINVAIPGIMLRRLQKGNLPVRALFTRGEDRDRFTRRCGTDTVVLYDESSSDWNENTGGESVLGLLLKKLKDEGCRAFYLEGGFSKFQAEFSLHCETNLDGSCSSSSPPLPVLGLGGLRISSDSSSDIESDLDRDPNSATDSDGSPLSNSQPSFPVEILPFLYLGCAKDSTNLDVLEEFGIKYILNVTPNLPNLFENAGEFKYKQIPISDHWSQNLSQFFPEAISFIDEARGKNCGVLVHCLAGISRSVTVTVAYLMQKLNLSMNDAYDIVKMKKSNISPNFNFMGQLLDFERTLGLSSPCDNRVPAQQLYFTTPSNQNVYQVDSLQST

[5] = target: Voltage-gated potassium channel subunit beta-2 (Rattus norvegicus) (UniProt P62483); assay: KvBeta enzyme negative modulators, primary screen, biochemical, NADPH fluorescence (AID 622;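 active = fluorescence slope higher than the sample average by over 3 SD, cut at about -0.22 in these data, passing the limit was not always enough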;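 also: slope of raw intensity against log time taken from 70 to 1610 s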); details: recombinant KvBeta, 4-cyanobenzaldehyde reduction, at 10 µM, stronger effect = higher value
Voltage-gated potassium channel subunit beta-2 (Rattus norvegicus), sequence (P62483 whole entry, looked up): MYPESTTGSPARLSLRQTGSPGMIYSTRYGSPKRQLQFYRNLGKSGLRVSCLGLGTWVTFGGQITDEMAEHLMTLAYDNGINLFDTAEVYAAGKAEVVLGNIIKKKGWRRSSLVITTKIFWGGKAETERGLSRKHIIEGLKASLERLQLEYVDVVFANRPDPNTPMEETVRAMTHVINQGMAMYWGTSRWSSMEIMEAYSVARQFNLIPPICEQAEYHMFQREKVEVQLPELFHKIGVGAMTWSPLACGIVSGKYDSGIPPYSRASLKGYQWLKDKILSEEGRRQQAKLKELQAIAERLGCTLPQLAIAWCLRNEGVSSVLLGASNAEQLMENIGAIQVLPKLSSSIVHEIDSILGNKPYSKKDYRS

[6] = target: Voltage-gated potassium channel subunit beta-2 (Rattus norvegicus) (UniProt P62483); assay: KvBeta positive modulators, primary screen, biochemical, NADPH fluorescence (AID 623;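 active = NADPH fluorescence slope more negative than the mean of all samples by about 3 SD, 99.7% confidence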;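 also: fluorescence intensity change per second fitted from 20 to 320 s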); details: Recombinant KvBeta, NADPH fluorescence decrease slope, 10 min; at 10 µM; stronger effect = lower value
[7] = target: Alpha-2C adrenergic receptor (Homo sapiens) (UniProt P18825); assay: modulators of alpha2C/GIRK thallium flux, primary screen, cell-based, HEK293 alpha2C/GIRK1/2 (AID 624;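 active = fluorescence slope after compound addition differing from the mean of all screened samples at 99.7% confidence, in either direction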;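 also: slope of fluorescence ratio to pre-addition baseline per second over 15 to 24 s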); details: thallium flux BTC fluorescence, at 10 µM, actives lie on both sides
Alpha-2C adrenergic receptor (Homo sapiens), sequence (P18825 whole entry, looked up): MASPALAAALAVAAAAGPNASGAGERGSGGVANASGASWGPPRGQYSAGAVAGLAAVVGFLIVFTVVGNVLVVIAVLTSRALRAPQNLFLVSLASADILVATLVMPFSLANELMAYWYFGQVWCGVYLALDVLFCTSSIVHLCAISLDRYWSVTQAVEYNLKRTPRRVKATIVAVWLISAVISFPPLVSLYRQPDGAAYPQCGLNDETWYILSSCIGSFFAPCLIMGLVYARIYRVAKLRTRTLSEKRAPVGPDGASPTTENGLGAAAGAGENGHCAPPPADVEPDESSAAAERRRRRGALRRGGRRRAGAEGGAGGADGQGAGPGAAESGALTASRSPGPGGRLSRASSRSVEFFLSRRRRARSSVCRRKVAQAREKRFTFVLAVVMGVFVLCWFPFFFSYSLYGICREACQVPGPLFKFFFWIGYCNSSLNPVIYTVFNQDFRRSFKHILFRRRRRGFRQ

[8] = inhibitors of larval lipid processing in zebrafish, primary screen, whole organism, PED6 fluorescence, gall bladder and intestine (AID 686;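 active = a full or partial loss of lipid-probe fluorescence in the fish gall bladder, intestine or both, judged by eye; inactive = no fluorescence loss, or compound toxic to the fish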;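 also: larvae 5 to 7 days old with five fish per well; signal comes from phospholipase A2 cleavage of quenched PED6 carried via bile; overnight exposure to compound and PED6 before scoring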); details: Zebrafish larvae PED6 lipid processing, fluorescence scoring
[9] = inhibitors of Chlamydomonas gravitaxis, primary screen, whole organism, Chlamydomonas reinhardtii, WT vs cilia-less mutant, absorbance, 96-well (AID 463189;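 active = inhibition at or above 50% relative to wild type and mutant plate controls; inactive = inhibition below 50%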;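 also: 0% = wild type cc124 cells in DMSO and 100% = ciliumless bld1 mutant cells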); details: OD600 absorbance, 2 days, at 10 µM, stronger effect = higher value
[10] = inhibitors of mutant huntingtin aggregation, primary screen, imaging, exon1htt(103Q)mCFP cells, high-content imaging (AID 483;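 active = visual image review flags a hit and inhibition of aggregation exceeds 20%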;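 also: compound exposure lasted 3 days before fixation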;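 as to nuclei count: percent of the per-plate median nuclei count of sample wells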); details: exon1htt(103Q)mCFP cell line, aggregate imaging, at 2 µM; inhibition of aggregation: stronger effect = higher value; nuclei count: measured here: cell count, toxicity
[11] = inhibitors of Sendai virus-induced IRF3 signaling, primary screen, TLR/RLR signaling modifier project, cell-based, Sendai virus stimulus, luciferase, 10K MLSCN set (AID 602276;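 active = inhibition at or above 50% at 10 µM; inactive = inhibition below 50%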;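 also: firefly luciferase from ISG56 promoter only with Renilla not read in this screen; 0% = Sendai virus plus DMSO and 100% = medium plus DMSO without virus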); details: HEK293 RL24 IRF3 luciferase reporter, at 10 µM, stronger effect = higher value
[12] = inhibitors of poly I:C-induced TLR3 signaling, primary screen, cell-based, poly I:C stimulus, luciferase, 10K MLSCN set (AID 602277;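 active = inhibition of the reporter signal at or above 50%; inactive = inhibition below 50%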); details: HEK293-TLR3 RL24 IRF3 luciferase reporter, at 10 µM, stronger effect = higher value
[13] = measured here: cell density z-score
[14] = measured here: nuclear c-Myc green intensity z-score
[15] = measured here: nuclear pErk red intensity z-score, stronger effect = higher value

Row | Compound | cell count [1] | inhibition [1] | inhibition [2] | nuclei count [2] | z-score [3, 13] | z-score [3, 14] | z-score [3, 15] | inhibition [4] | fluorescence slope [5] | NADPH fluorescence slope [6] | slope [7] | outcome [8] | inhibition [9] | inhibition of aggregation [10] | nuclei count [10] | inhibition [11] | inhibition [12]
1 | O=c1[nH]c(=O)n(Cc2ccco2)c(O)c1C=NCc1ccc2c(c1)OCO2 | 562 | -4.8% (inactive) | 50.7% (inactive) | 148% | -1.72 | -1.79 | -0.396 | -8.76% (inactive) | -0.254 (inactive) | -1.2e-06 (inactive) | 0.00624 (inactive) | inactive | 18.3% (inactive) |  |  |  | 
2 | CC(=NCCO)c1c(O)n(C)c(=O)n(C)c1=O | 608 | -15.1% (inactive) | -3.1% (inactive) | 90.8% | 2.05 | -1.46 | -1.21 | 31% (inactive) | -0.432 (inactive) | -4.7e-06 (inactive) | 0.00689 (inactive) | inactive | -8.68% (inactive) |  |  |  | 
3 | CC(C)Cc1[nH]c(=O)c(C#N)c2c1CCC2 | 490 | 8.7% (inactive) | -51.3% (inactive) | 119% | 0.582 | 0.998 | -0.369 | -1.75% (inactive) | -0.439 (inactive) | -4.3e-06 (inactive) | 0.00495 (inactive) | inactive | 20.8% (inactive) |  |  |  | 
4 | CNCCc1nc(N)n[nH]1 | 570 | -4.9% (inactive) | -160% (inactive) | 139% | 1.42 | -0.447 | -0.807 | 27.8% (inactive) | -0.507 (inactive) | -4.4e-05 (inactive) | 0.00445 (inactive) | inactive | 24% (inactive) |  |  |  | 
5 | CC1(C)CC(n2[nH]c(=O)c3c2NC(=O)CSC3c2ccccc2)CCO1 (stereo not drawn) | 532 | 10.5% (inactive) | -152% (inactive) | 128% | -0.163 | 0.684 | -0.467 | 1.75% (inactive) | -0.501 (inactive) | -2.3e-05 (inactive) | 0.00596 (inactive) | inactive | -16.8% (inactive) |  |  |  | 
6 | COc1cccc(-n2c(O)c(C=NCCN3CCOCC3)c(=O)[nH]c2=O)c1 | 512 | -1.1% (inactive) | -10.1% (inactive) | 92.8% | -1.1 | 2.1 | 0.315 | -5.26% (inactive) | -0.386 (inactive) | -1.1e-05 (inactive) | 0.00613 (inactive) | inactive | -13% (inactive) |  |  |  | 
7 | CCCCCCn1c(O)c(C=NCCCn2ccnc2)c(=O)[nH]c1=O | 654 | -20.1% (inactive) | 13.9% (inactive) | 134% | 1.42 | -1.88 | -0.817 | 2.71% (inactive) | -0.5 (inactive) | -2e-06 (inactive) | 0.0065 (inactive) | inactive | 13.6% (inactive) |  |  |  | 
8 | C/C(Cl)=C/CC1(CN2CCCC2=O)C(=O)NC(=O)NC1=O | 584 | -2.5% (inactive) | -26.8% (inactive) | 102% | -1.18 | 1.93 | 0.656 | -3.98% (inactive) | -0.484 (inactive) | -0.000274 (inactive) | 0.00947 (inactive) | inactive | -13.6% (inactive) |  |  |  | 
9 | Cc1cccc(N2CCc3c2nc2ccccc2c3N)c1 | 731 | -6.5% (inactive) | -54.5% (inactive) | 112% |  |  |  |  | -0.113 (active) | -9.7e-06 (inactive) | 0.00452 (inactive) |  |  | -7.8% (inactive) | 98% | 15.5% (inactive) | 31.6% (inactive)
10 | COc1ccccc1N1CCN(Cc2c(F)cccc2F)CC1 | 410 | -1.1% (inactive) | -26.3% (inactive) | 118% |  |  |  |  | -0.431 (inactive) | -1.4e-05 (inactive) | 0.00585 (inactive) |  |  | 13.8% (inactive) | 98.7% | 15.2% (inactive) | 27.3% (inactive)
11 | O=c1[nH]c(=O)n(Cc2ccc(F)cc2)c(O)c1C=NCCCN1CCOCC1 | 728 | -22.4% (inactive) | 35.3% (inactive) | 101% |  |  |  |  | -0.441 (inactive) | 1.3e-06 (inactive) | 0.00502 (inactive) |  |  | 4.6% (inactive) | 105% | -0.0843% (inactive) | 3.86% (inactive)
12 | Cc1ccccc1NC1=NCCCS1 | 457 | -10.3% (inactive) | 67.8% (inactive) | 74.1% |  |  |  |  | -0.357 (inactive) | -3.1e-05 (inactive) | 0.00361 (inactive) |  |  | 29.9% (active) | 83.1% | 0.817% (inactive) | 19% (inactive)
13 | C=CCn1c(O)c(C(C)=Nc2ccc(N(CC)CC)cc2)c(=O)[nH]c1=O | 327 | 2.5% (inactive) | -33.7% (inactive) | 109% |  |  |  |  | -0.492 (inactive) | 2.3e-05 (inactive) | 0.00389 (inactive) |  |  | -15.3% (inactive) | 102% | 21.7% (inactive) | 25.5% (inactive)
14 | CC(C)OCCCNC(=O)c1c(N)n(Cc2cccs2)c2nc3ccccc3nc12 | 434 | -9.3% (inactive) | 4.6% (inactive) | 134% |  |  |  |  | -0.212 (inactive) | 1.8e-05 (inactive) | 0.00386 (inactive) |  |  | 17.9% (inactive) | 90.9% | 14.8% (inactive) | 37.4% (inactive)
15 | Cc1oc2ccc(OC(=O)N(C)C)cc2c1C(=O)OC(C)C | 450 | 0.8% (inactive) | -78.3% (inactive) | 155% |  |  |  |  | -0.606 (inactive) | -3.3e-05 (inactive) | 0.00801 (inactive) |  |  | 1.1% (inactive) | 99.7% | 9.46% (inactive) | -11.8% (inactive)
16 | CCC(C(=O)N1CCC2(CC1)OCCO2)c1ccccc1 (stereo not drawn) | 391 | 8.2% (inactive) | -81.6% (inactive) | 99.5% |  |  |  |  | -0.381 (inactive) | -2.6e-05 (inactive) | 0.00492 (inactive) |  |  | 18.1% (inactive) | 111% | 14.2% (inactive) | 7.25% (inactive)
17 | CCCCNC(=O)c1c(N)n(CCCOC)c2nc3ccccc3nc12 | 447 | 14.6% (inactive) | 0.8% (inactive) | 111% |  |  |  |  | -0.245 (inactive) | -2.4e-06 (inactive) | 0.00654 (inactive) |  |  | 16.7% (inactive) | 95% | -5.16% (inactive) | -28.3% (inactive)
18 | C=CCn1c(O)c(C(C)=NCc2cccnc2)c(=O)[nH]c1=O | 364 | -1% (inactive) | -99.8% (inactive) | 162% |  |  |  |  | -0.429 (inactive) | -4.2e-05 (inactive) | 0.00457 (inactive) |  |  | 15.3% (inactive) | 96% | 9.61% (inactive) | 32.6% (inactive)
19 | CP(C)(=O)CCC(=O)O | 347 | -7.5% (inactive) | -100% (inactive) | 118% |  |  |  |  | -0.434 (inactive) | -0.000166 (inactive) | 0.00678 (inactive) |  |  | -5.3% (inactive) | 99.6% | 2.85% (inactive) | 10.1% (inactive)
20 | CCOC(=O)C1SC2(C(F)F)CC1(O)c1c(c(OC)c3occc3c1OC)O2 (stereo not drawn) | 665 | -5.1% (inactive) | 52.9% (inactive) | 105% |  |  |  |  | -0.326 (inactive) | -5.6e-05 (inactive) | 0.00497 (inactive) |  |  | 13% (inactive) | 98.5% | 4.1% (inactive) | 14.4% (inactive)
21 | CN1C(=O)N(C)C(=O)C2(Cc3ccccc3N3CCOCC32)C1=O (stereo not drawn) | 547 | -5.7% (inactive) | -43.9% (inactive) | 148% |  |  |  |  | -0.363 (inactive) | 3.8e-05 (inactive) | 0.00653 (inactive) |  |  | -30.5% (inactive) | 92.5% | 16.2% (inactive) | 24.6% (inactive)
22 | Cc1ccccc1-n1c(O)c(C=NCCN2CCOCC2)c(=O)[nH]c1=O | 335 | -9.5% (inactive) | -110% (inactive) | 135% |  |  |  |  | -0.432 (inactive) | -2.7e-05 (inactive) | 0.00516 (inactive) |  |  | -8.6% (inactive) | 138% | 1.33% (inactive) | -0.798% (inactive)
23 | Cc1ccc(C2SCC(=O)Nc3c2c(=O)[nH]n3C2CCOC(C)(C)C2)cc1 (stereo not drawn) | 378 | -0.6% (inactive) | -20.4% (inactive) | 111% |  |  |  |  | -0.37 (inactive) | -3.9e-05 (inactive) | 0.00325 (inactive) |  |  | -18.2% (inactive) | 128% | 18% (inactive) | 29.8% (inactive)
24 | C=CCn1c(O)c(C(C)=NCCCO)c(=O)[nH]c1=O | 631 | 5.7% (inactive) | -110% (inactive) | 156% |  |  |  |  | -0.467 (inactive) | -4.7e-05 (inactive) | 0.00383 (inactive) |  |  | -3.2% (inactive) | 108% | -1.46% (inactive) | 16.8% (inactive)
25 | COc1ccc(CN2CCN(c3ccccc3F)CC2)c(OC)c1 | 420 | 7.1% (inactive) | -39% (inactive) | 125% |  |  |  |  | -0.38 (inactive) | 4.4e-05 (inactive) | 0.00736 (inactive) |  |  | -8.1% (inactive) | 109% | 4.18% (inactive) | 24.2% (inactive)
26 | O=c1[nH]c(=O)n(CCc2ccc(F)cc2)c(O)c1C=NCCCn1ccnc1 | 544 | 2.2% (inactive) | 2.2% (inactive) | 102% |  |  |  |  | -0.589 (inactive) | -3.2e-05 (inactive) | 0.00323 (inactive) |  |  | -7.2% (inactive) | 110% | 13.3% (inactive) | 24% (inactive)
27 | CCCCn1c(O)c(C(CC)=Nc2cccc(C(=O)O)c2)c(=O)[nH]c1=O | 688 | -5.8% (inactive) | -25.6% (inactive) | 105% |  |  |  |  | -0.382 (inactive) | 2.4e-05 (inactive) | 0.00652 (inactive) |  |  | 9.5% (inactive) | 86.6% | 9.53% (inactive) | 9.91% (inactive)
